Results from PubChem BioAssay (Tox21).
Results filed as inconclusive are left out. Values without a mark were called inactive. Calls of active or inactive are those of the source. The call rests on the fitted dose curve; in most records, active means well fitted cell-killing curve with a large enough effect in the repeat runs; inconclusive means weak or mixed curves, or effect the other way; inactive means flat fitted curve, though single readings scatter.

Test: cAMP Responsive Elements (CRE) small molecule antagonists, cell-based qHTS assay: qHTS cell viability counter screen (AID 2060913); further: nearly all actives have a fitted effect of over 40% in size
Conditions: CRE-bla HEK293T viability, CellTiter-Glo luminescence, 5 h; series mostly up to 92.4 µM; viability change, negative = cytotoxic: at the top concentration
Procedure, shortened: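 Cytotoxicity read in the same wells as the CRE-bla HEK293T antagonist assay: after 3 h compound with 0.25 uM NKH477 final and 2 h beta-lactamase substrate, CellTiter-Glo luminescence measured.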
On the % scale 0 is the no-effect control and ±100 the full control effect.

| Compound | viability change, negative = cytotoxic | Potency |
| --- | --- | --- |
| CCCCCCCCCCCCCCCCCC(=O)OCCCCCCCCCCCCCC(C)C | -17.9% |  |
| O=C1NC(=O)c2cc([N+](=O)[O-])ccc21 | 3.74% |  |
| Cc1nnc(SCC2=C(C(=O)O)N3C(=O)[C@@H](NC(=O)Cn4cnnn4)[C@H]3SC2)s1 | -0.476% [at 42.5 µM] |  |
| CCCCCCCCCCCC(C)=O | 3.61% |  |
| Clc1nc2ccccc2nc1Cl | 0.495% |  |
| CCCCCCCCCCCCCCC(=O)NC(CO)CCCCCCCCCCCCCC (stereo not given) | -0.328% |  |
| COC(=O)CCSCCC(=O)OC | -1.72% |  |
| COCC(O)CO (stereo not given) | 8.38% |  |
| Cc1ccc(O)c2ncccc12 | -6.75% [at 42.5 µM] |  |
| CCc1ccc(CC)cc1 | 0.671% |  |
| NS(=O)(=O)c1cc2c(cc1Cl)NC(C1CC3C=CC1C3)NS2(=O)=O (stereo not given) | -0.81% [at 42.5 µM] |  |
| CCCCC(CC)COC(=O)C(C#N)=C(c1ccccc1)c1ccccc1 (stereo not given) | -5.63% [at 42.5 µM] |  |
| CCOC(=O)COc1cc(-n2ncc(C(F)(F)F)c(C)c2=O)c(F)cc1Cl | 0.109% |  |
| O=c1[nH]c(=O)n([C@H]2C[C@H](O)[C@@H](CO)O2)cc1Br |  | inactive |
| Cl[Si](Cl)(c1ccccc1)c1ccccc1 | 4.97% |  |
| Cc1c(N)cccc1[N+](=O)[O-] | 6.43% |  |
| CCc1cccc(C)c1N(C(=O)C(=O)O)C(C)COC (stereo not given) | -0.724% |  |
| C(=C/c1ccccc1)/c1ccccc1 | 4.73% |  |
| CC(C)CC=O | 0.251% |  |
| COc1cc(O)cc(O)c1 | -2.35% [at 42.5 µM] |  |

| Compound | viability change, negative = cytotoxic | Potency |
| --- | --- | --- |
| O=S(=O)(O)c1ccccc1O | 8.12% |  |
| CC(O)CN(CCN(CC(C)O)CC(C)O)CC(C)O (stereo not given) |  | inactive |
| O=C(c1ccc(O)cc1)c1ccc(O)c(O)c1O | -4.4% |  |
| CCc1occc(=O)c1O | 9.48% |  |
| Nc1ccc(S(N)(=O)=O)cc1 |  | inactive |
| CCOC(=O)C(C#N)=C(c1ccccc1)c1ccccc1 |  | inactive |
| C[C@@H]1CCC[C@H](C)N1CCCC(O)(c1ccccc1)c1ccccn1 (stereo not given in full) | -3.58% [at 42.5 µM] |  |
| Cc1ccc(O)cc1 |  | inactive |
| CCCCCCCC/C=C\CCCCCCCCN | 5.76% [at 42.5 µM] |  |
| CCCCCC[C@@H](O)C/C=C\CCCCCCCC(=O)OC | -11.1% |  |
| CCCCCCCOC(C)=O | 9.11% |  |
| CCOC(=O)c1cccnc1 | 4.14% [at 42.5 µM] |  |
| CCCCC[C@H](O)/C=C/[C@H]1[C@H](O)CC(=O)[C@@H]1C/C=C\CCCC(=O)O | -1.13% [at 42.5 µM] |  |
| Cc1cccc(S(=O)(=O)O)c1C | 0.0109% |  |
| CC(=O)CCC=C(C)C |  | inactive |
| CCOC(=O)CCC(=O)OCC | 1.03% |  |
| C=CCOCC(CO)(COCC=C)COCC=C | 4.86% [at 42.5 µM] |  |
| CC(=O)c1cc(C)oc1C | -4.15% |  |
| CCCCC(CC)COC(=O)c1ccc(C(=O)OCC(CC)CCCC)cc1 (stereo not given) |  | inactive |
| C/C=C/C(=O)OCC(C)C | 2.42% |  |

Test: cAMP Responsive Elements (CRE) small molecule agonists, cell-based qHTS assay: qHTS cell viability counter screen (AID 2060914); further: nearly all actives have a fitted effect of over 50% in size
Conditions: CRE-bla HEK293T viability, CellTiter-Glo luminescence, 5 h; series mostly up to 92.4 µM; activity change, negative = cytotoxicity: at the top concentration
Procedure, shortened: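 Cytotoxicity was measured as ATP luminescence (CellTiter-Glo, 30 min at room temperature) in the same wells as the CRE-bla FRET read-out. HEK293T CRE-bla cells had 3 h compound exposure at 37C/5% CO2.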

| Compound | activity change, negative = cytotoxicity | Potency |
| --- | --- | --- |
| CCCCCCCCCCCCCCCCCC(=O)OCCCCCCCCCCCCCC(C)C | 5.16% |  |
| O=C1NC(=O)c2cc([N+](=O)[O-])ccc21 | 5.28% |  |
| Cc1nnc(SCC2=C(C(=O)O)N3C(=O)[C@@H](NC(=O)Cn4cnnn4)[C@H]3SC2)s1 | -0.095% [at 42.5 µM] |  |
| CCCCCCCCCCCC(C)=O | 0.0016% |  |
| Clc1nc2ccccc2nc1Cl | 0.415% |  |
| CCCCCCCCCCCCCCC(=O)NC(CO)CCCCCCCCCCCCCC (stereo not given) | 7.48% |  |
| COC(=O)CCSCCC(=O)OC | -1.81% |  |
| COCC(O)CO (stereo not given) | -19.8% |  |
| Cc1ccc(O)c2ncccc12 | -0.429% [at 42.5 µM] |  |
| CCc1ccc(CC)cc1 | 0.237% |  |
| NS(=O)(=O)c1cc2c(cc1Cl)NC(C1CC3C=CC1C3)NS2(=O)=O (stereo not given) | -1.72% [at 42.5 µM] |  |
| CCCCC(CC)COC(=O)C(C#N)=C(c1ccccc1)c1ccccc1 (stereo not given) | -16.9% |  |
| CCOC(=O)COc1cc(-n2ncc(C(F)(F)F)c(C)c2=O)c(F)cc1Cl | 4.5% |  |
| O=c1[nH]c(=O)n([C@H]2C[C@H](O)[C@@H](CO)O2)cc1Br |  | inactive |
| Cl[Si](Cl)(c1ccccc1)c1ccccc1 | -2.28% |  |
| Cc1c(N)cccc1[N+](=O)[O-] | -11.4% |  |
| CCc1cccc(C)c1N(C(=O)C(=O)O)C(C)COC (stereo not given) | -1.99% |  |
| C(=C/c1ccccc1)/c1ccccc1 | -1.04% |  |
| CC(C)CC=O | 6.2% |  |
| COc1cc(O)cc(O)c1 | -0.109% [at 42.5 µM] |  |

| Compound | activity change, negative = cytotoxicity | Potency |
| --- | --- | --- |
| O=S(=O)(O)c1ccccc1O | 8.19% |  |
| CC(O)CN(CCN(CC(C)O)CC(C)O)CC(C)O (stereo not given) |  | inactive |
| O=C(c1ccc(O)cc1)c1ccc(O)c(O)c1O | 12.7% |  |
| CCc1occc(=O)c1O | -0.92% |  |
| Nc1ccc(S(N)(=O)=O)cc1 |  | inactive |
| CCOC(=O)C(C#N)=C(c1ccccc1)c1ccccc1 |  | inactive |
| C[C@@H]1CCC[C@H](C)N1CCCC(O)(c1ccccc1)c1ccccn1 (stereo not given in full) | 0.246% [at 42.5 µM] |  |
| Cc1ccc(O)cc1 |  | inactive |
| CCCCCCCC/C=C\CCCCCCCCN | -0.505% [at 42.5 µM] |  |
| CCCCCC[C@@H](O)C/C=C\CCCCCCCC(=O)OC | -2.83% |  |
| CCCCCCCOC(C)=O | 3.23% |  |
| CCOC(=O)c1cccnc1 | -20.5% [at 42.5 µM] |  |
| CCCCC[C@H](O)/C=C/[C@H]1[C@H](O)CC(=O)[C@@H]1C/C=C\CCCC(=O)O | 7% [at 42.5 µM] |  |
| Cc1cccc(S(=O)(=O)O)c1C | -0.515% |  |
| CC(=O)CCC=C(C)C |  | inactive |
| CCOC(=O)CCC(=O)OCC | -0.328% |  |
| C=CCOCC(CO)(COCC=C)COCC=C | 2.85% [at 42.5 µM] |  |
| CC(=O)c1cc(C)oc1C | 4.13% |  |
| CCCCC(CC)COC(=O)c1ccc(C(=O)OCC(CC)CCCC)cc1 (stereo not given) | 1.15% |  |
| C/C=C/C(=O)OCC(C)C | -1.77% |  |
